Consider 1 sequence from paper PMC7862700, “An all-to-all approach to the identification of sequence-specific readers for epigenetic DNA modifications on cytosine”.

Common to all, as to assay: DAPPL (digital affinity profiling via proximity ligation, sequencing); 10 mM Tris-HCl pH 7.5, 50 mM NaCl, 1 mM DTT, 4% glycerol, room temperature, 30 min; GST-TFs on glutathione beads, 16-mer random dsDNA library, 0.1% formaldehyde crosslink after washing; high values mean tight binding
One assay concerns the target T1, FLI1 (Homo sapiens, UniProt Q01543 1-452).
T1 sequence: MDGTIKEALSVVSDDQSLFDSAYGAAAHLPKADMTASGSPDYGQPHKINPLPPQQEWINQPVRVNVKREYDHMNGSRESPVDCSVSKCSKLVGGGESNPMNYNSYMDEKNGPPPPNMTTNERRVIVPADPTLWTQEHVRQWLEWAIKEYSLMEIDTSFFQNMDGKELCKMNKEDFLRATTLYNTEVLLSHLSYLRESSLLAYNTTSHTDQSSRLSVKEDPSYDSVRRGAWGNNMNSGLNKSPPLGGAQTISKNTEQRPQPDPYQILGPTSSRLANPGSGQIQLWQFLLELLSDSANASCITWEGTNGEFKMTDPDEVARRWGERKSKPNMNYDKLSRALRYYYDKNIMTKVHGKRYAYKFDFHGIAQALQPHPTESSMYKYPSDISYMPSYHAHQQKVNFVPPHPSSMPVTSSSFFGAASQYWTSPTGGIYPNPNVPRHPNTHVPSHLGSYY
The note with it: protein: recombinant; tags: N-terminal GST; dsDNA, one strand shown. An outline of the steps:
(§1)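 Beads coated with glutathione captured GST-fused human transcription factors that had been expressed in yeast, and the factors were then given DNA barcodes and pooled with a tag-only sample. The pools were incubated with 200 nmole of a random double-stranded 16-mer DNA library in Tris/NaCl/DTT/glycerol buffer for 30 min at room temperature, washed, crosslinked with 0.1% formaldehyde and proximity-ligated with BsaI/T4 ligase at 37 °C for 1 h. PCR amplification and Illumina NextSeq500 sequencing came last. Binding signal is each hexamer's read frequency for a factor divided by its frequency for the tag-only sample.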

A further assay concerns the target T2, ELK1 (Homo sapiens, UniProt P19419 1-428).
T2 sequence: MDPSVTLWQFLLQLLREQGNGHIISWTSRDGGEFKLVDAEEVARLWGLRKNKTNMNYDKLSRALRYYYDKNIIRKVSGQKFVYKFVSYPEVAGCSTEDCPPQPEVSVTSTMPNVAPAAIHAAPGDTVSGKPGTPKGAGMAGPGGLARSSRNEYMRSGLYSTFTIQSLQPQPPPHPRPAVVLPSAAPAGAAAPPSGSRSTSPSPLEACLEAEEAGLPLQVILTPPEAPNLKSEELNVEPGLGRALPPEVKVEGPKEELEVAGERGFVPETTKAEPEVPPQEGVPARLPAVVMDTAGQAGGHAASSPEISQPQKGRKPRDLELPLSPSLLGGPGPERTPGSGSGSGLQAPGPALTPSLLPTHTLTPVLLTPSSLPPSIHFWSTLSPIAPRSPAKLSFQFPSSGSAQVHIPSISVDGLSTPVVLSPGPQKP
The note with it: protein: recombinant; tags: N-terminal GST; dsDNA, one strand shown. Put shortly: as §1

The next assay deals with T3, GABPA (Homo sapiens, UniProt Q06546 1-454).
T3 sequence: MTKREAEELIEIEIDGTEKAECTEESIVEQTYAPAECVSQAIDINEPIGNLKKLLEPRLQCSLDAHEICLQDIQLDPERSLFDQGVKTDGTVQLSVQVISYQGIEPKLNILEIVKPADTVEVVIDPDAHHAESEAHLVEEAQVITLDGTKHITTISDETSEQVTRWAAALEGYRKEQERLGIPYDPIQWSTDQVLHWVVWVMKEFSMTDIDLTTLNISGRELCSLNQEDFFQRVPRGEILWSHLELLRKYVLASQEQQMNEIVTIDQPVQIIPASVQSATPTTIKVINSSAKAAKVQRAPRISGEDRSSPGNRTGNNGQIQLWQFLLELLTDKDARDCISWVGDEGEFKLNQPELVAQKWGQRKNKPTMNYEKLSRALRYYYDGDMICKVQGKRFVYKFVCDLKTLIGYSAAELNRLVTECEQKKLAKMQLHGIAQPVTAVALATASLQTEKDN
The note with it: protein: recombinant; tags: N-terminal GST; dsDNA, one strand shown. An outline of the steps: as §1

A further assay deals with T4, ERG (Homo sapiens, UniProt P11308 1-479).
T4 sequence: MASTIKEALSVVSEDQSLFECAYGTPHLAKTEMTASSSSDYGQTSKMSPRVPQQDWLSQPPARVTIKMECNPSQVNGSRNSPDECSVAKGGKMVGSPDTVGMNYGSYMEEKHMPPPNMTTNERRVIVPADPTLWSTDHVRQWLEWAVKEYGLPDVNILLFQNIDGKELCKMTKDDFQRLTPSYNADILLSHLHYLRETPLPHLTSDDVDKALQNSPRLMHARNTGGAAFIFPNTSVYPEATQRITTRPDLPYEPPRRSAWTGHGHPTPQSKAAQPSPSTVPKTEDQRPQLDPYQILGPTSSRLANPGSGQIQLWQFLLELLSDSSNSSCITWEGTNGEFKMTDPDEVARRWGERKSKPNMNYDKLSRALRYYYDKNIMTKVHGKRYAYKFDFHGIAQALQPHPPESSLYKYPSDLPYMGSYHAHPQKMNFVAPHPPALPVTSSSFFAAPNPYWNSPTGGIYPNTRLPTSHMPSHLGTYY
The note with it: protein: recombinant; tags: N-terminal GST; dsDNA, one strand shown. An outline of the steps: as §1

For the next assay, the target named is ELF1 (Homo sapiens, UniProt P32519 1-619). The note with it: protein: recombinant; tags: N-terminal GST; dsDNA, one strand shown. Put shortly:
as §1

The next assay has as its target T5, EHF (Homo sapiens, UniProt Q9NZC4 1-300).
T5 sequence: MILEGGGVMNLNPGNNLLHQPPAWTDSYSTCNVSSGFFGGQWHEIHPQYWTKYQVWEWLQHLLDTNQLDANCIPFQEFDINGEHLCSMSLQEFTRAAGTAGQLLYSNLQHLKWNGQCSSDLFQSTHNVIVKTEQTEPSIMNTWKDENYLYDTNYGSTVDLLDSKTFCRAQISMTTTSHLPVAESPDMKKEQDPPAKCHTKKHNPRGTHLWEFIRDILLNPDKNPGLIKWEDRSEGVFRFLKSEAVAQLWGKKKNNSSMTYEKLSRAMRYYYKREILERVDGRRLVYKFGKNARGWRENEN
The note with it: protein: recombinant; tags: N-terminal GST; dsDNA, one strand shown. An outline of the steps: as §1

The target in a further assay is SPI1 (Homo sapiens, UniProt P17947 1-270). The note with it: protein: recombinant; tags: N-terminal GST; dsDNA, one strand shown. Put shortly:
as §1

Another assay deals with SPIB (Homo sapiens, UniProt Q01892 1-262). The note with it: protein: recombinant; tags: N-terminal GST; dsDNA, one strand shown. Put shortly:
as §1

For another assay, the target named is T6, ELK3 (Homo sapiens, UniProt P41970 1-407).
T6 sequence: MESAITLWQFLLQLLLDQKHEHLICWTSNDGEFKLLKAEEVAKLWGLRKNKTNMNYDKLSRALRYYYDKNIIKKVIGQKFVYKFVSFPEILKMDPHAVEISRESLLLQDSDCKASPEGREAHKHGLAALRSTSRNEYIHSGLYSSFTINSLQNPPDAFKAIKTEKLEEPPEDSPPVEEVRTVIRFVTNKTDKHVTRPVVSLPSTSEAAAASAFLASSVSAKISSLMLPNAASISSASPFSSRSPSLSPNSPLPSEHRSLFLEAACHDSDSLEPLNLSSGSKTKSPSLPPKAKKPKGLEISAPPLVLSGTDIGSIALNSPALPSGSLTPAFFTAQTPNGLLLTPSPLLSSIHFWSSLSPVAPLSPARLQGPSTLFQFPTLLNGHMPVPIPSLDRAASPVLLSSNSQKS
The note with it: protein: recombinant; tags: N-terminal GST; dsDNA, one strand shown. An outline of the steps: as §1

Another assay addresses T7, FEV (Homo sapiens, UniProt Q99581 1-238).
T7 sequence: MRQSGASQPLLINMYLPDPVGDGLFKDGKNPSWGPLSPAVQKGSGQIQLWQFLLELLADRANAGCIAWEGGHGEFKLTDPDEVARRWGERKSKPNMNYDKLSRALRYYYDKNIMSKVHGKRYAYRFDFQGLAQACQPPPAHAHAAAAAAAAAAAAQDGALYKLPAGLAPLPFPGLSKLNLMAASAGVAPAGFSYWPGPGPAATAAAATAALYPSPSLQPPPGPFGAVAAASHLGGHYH
The note with it: protein: recombinant; tags: N-terminal GST; dsDNA, one strand shown. An outline of the steps: as §1

A further assay addresses ETV5 (Homo sapiens, UniProt P41161 1-510). The note with it: protein: recombinant; tags: N-terminal GST; dsDNA, one strand shown. Put shortly:
as §1

Another assay concerns the target HSF1 (Homo sapiens, UniProt Q00613 1-529). The note with it: protein: recombinant; tags: N-terminal GST; chain copies: 3; dsDNA, one strand shown. Put shortly: as §1
The target of the next assay is T8, SPIC (Homo sapiens, UniProt Q8N5J4 1-248).
T8 sequence: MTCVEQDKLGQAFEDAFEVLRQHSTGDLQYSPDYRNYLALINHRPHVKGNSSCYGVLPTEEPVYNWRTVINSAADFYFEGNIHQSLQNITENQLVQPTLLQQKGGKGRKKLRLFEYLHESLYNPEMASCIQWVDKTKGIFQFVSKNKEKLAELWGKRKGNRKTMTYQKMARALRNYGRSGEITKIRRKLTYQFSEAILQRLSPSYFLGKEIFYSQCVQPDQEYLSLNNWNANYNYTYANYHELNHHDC
The note with it: protein: recombinant; tags: N-terminal GST; dsDNA, one strand shown. An outline of the steps:
as §1

Another assay concerns the target ELF4 (Homo sapiens, UniProt Q99607 1-663). The note with it: protein: recombinant; tags: N-terminal GST; dsDNA, one strand shown. Put shortly:
as §1

In a further assay the target is T9, ELK4 (Homo sapiens, UniProt P28324-2 1-405).
T9 sequence: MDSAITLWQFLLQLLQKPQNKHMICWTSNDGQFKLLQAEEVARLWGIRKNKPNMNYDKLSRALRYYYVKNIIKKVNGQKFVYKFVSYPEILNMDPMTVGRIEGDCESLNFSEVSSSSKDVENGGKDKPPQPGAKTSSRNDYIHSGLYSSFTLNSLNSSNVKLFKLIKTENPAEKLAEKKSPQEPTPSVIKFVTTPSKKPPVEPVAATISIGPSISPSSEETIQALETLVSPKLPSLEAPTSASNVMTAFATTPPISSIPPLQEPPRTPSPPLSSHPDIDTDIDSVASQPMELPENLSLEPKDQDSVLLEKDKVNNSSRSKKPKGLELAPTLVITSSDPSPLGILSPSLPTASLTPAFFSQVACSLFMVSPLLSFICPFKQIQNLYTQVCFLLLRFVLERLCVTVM
The note with it: protein: recombinant; tags: N-terminal GST; dsDNA, one strand shown. An outline of the steps:
as §1

The next assay has as its target T10, ETV2 (Homo sapiens, UniProt O00321 1-342).
T10 sequence: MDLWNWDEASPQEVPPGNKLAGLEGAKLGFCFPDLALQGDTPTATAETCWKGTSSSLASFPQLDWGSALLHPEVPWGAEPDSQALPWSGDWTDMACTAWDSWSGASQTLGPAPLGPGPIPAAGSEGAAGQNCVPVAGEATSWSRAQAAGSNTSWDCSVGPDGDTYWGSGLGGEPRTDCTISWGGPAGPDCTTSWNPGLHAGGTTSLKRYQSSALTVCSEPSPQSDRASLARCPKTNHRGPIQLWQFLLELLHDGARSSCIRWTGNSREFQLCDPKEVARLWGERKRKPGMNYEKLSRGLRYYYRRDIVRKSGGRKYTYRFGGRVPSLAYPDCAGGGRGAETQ
The note with it: protein: recombinant; tags: N-terminal GST; dsDNA, one strand shown. An outline of the steps:
as §1

Another assay concerns the target T11, ELF3 (Homo sapiens, UniProt P78545 1-371).
T11 sequence: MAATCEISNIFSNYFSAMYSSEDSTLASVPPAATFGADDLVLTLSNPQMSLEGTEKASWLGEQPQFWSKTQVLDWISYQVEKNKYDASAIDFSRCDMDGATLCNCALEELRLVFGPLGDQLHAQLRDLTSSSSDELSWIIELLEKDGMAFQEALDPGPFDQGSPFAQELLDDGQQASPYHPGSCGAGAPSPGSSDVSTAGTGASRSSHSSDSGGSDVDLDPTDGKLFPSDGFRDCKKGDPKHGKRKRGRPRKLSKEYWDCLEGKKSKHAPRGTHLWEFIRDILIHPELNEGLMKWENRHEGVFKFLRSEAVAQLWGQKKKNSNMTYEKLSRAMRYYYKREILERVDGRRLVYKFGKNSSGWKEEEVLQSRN
The note with it: protein: recombinant; tags: N-terminal GST; dsDNA, one strand shown. An outline of the steps:
as §1

The next assay addresses CRX (Homo sapiens, UniProt O43186 1-299). The note with it: protein: recombinant; tags: N-terminal GST; dsDNA, one strand shown. An outline of the steps:
as §1

A further assay deals with ETV1 (Homo sapiens, UniProt P50549 1-477). The note with it: protein: recombinant; tags: N-terminal GST; dsDNA, one strand shown. Put shortly:
as §1

Sequence of ELF1 (P32519 whole entry): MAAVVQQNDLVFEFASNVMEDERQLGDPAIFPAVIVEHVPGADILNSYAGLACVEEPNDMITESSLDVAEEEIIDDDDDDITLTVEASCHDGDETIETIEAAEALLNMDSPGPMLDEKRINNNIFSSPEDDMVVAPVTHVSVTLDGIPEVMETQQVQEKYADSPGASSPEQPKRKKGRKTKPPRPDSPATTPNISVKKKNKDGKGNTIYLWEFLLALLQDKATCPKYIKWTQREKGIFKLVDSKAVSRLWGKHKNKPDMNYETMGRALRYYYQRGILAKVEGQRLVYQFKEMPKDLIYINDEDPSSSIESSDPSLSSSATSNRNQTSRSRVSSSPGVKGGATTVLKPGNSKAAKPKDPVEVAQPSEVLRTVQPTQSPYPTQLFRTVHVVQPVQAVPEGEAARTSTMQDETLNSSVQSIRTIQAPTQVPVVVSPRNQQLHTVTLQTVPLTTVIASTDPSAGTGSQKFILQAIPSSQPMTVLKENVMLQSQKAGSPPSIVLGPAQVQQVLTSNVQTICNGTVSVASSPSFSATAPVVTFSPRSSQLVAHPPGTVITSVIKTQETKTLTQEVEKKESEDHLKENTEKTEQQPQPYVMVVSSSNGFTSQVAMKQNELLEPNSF
Sequence of HSF1 (Q00613 whole entry): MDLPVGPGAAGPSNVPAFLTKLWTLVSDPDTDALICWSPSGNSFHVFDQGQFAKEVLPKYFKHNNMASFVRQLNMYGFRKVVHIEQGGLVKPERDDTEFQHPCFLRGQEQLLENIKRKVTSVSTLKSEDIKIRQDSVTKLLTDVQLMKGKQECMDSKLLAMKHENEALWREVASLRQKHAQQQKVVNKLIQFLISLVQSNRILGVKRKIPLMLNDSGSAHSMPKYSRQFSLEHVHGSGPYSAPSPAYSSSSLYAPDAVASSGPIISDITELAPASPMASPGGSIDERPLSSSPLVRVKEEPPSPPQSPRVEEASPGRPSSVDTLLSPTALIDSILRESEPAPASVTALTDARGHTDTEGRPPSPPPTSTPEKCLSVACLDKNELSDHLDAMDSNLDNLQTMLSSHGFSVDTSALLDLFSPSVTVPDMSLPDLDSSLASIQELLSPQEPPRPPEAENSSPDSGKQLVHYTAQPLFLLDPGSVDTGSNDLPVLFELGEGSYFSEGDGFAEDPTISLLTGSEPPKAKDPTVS
Sequence of CRX (O43186 whole entry): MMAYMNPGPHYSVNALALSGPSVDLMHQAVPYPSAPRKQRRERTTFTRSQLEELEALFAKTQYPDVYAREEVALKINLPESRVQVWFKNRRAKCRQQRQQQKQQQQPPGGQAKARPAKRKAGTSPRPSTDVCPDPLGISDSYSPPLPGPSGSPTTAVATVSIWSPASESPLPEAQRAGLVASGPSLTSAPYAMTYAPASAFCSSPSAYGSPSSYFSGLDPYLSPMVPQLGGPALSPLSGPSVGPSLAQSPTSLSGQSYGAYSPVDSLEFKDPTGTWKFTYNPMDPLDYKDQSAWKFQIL
Sequence of ELF4 (Q99607 whole entry): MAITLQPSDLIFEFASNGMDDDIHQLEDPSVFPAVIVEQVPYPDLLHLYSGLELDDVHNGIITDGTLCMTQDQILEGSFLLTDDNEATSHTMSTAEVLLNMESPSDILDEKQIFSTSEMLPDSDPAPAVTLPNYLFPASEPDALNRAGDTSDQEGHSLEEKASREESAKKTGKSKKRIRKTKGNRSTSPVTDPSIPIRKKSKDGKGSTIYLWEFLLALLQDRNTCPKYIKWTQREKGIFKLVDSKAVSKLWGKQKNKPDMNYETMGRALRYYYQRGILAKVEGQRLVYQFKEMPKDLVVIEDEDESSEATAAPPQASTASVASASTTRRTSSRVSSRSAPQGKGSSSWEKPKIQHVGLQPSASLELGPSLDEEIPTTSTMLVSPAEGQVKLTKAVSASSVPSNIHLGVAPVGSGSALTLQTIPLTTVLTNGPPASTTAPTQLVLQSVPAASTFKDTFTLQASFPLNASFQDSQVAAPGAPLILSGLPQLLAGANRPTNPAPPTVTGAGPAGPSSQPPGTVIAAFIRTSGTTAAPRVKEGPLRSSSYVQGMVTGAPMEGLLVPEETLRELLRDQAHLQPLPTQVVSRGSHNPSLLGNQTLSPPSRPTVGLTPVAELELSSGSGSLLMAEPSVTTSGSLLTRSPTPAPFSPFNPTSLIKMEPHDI
Sequence of ETV1 (P50549 whole entry): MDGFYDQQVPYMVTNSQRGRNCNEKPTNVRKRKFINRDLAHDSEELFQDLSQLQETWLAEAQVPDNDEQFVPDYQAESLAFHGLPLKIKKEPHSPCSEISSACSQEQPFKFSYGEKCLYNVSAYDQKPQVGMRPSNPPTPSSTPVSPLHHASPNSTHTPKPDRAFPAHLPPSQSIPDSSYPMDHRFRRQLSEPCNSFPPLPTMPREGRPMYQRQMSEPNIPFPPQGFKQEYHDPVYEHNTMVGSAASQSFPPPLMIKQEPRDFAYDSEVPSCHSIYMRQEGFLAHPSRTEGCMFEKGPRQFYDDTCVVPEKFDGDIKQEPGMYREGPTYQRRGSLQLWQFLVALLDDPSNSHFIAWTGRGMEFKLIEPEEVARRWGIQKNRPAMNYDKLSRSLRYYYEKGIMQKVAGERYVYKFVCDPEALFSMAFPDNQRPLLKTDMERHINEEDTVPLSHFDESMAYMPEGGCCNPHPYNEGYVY
Sequence of SPIB (Q01892 whole entry): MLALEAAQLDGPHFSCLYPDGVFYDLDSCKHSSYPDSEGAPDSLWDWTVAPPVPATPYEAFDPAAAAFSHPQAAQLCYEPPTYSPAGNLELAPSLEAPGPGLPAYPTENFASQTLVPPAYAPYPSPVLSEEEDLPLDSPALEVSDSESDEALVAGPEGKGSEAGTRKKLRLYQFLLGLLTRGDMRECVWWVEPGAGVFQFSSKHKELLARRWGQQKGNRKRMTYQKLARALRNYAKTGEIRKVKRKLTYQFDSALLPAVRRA
Sequence of ETV5 (P41161 whole entry): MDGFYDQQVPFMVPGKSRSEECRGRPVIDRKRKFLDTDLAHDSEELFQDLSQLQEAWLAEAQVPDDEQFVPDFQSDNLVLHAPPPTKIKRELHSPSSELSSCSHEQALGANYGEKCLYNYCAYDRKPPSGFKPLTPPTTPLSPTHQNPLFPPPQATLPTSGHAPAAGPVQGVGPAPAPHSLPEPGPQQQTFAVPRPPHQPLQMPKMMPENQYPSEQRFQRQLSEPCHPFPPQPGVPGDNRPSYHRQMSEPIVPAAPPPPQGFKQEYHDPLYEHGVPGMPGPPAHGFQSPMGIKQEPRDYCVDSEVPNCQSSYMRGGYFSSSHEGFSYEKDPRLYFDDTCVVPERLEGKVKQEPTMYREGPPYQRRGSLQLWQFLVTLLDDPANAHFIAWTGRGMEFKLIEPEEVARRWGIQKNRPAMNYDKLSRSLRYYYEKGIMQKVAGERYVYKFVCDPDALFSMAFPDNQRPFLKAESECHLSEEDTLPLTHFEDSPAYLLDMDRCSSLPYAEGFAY

Regarding AAAAAA, the binding signal with FLI1 is 1.29 fold enrichment (6-mer frequency, TF over GST control); with ELK1, 1.28 fold enrichment (6-mer frequency, TF over GST control); in the assay with GABPA, 1.3 fold enrichment (6-mer frequency, TF over GST control); with ERG, 1.2 fold enrichment (6-mer frequency, TF over GST control); with ELF1 it was 1.32 fold enrichment (6-mer frequency, TF over GST control); in the assay with EHF, 1.45 fold enrichment (6-mer frequency, TF over GST control). Besides, the binding signal with SPI1 was 1.52 fold enrichment (6-mer frequency, TF over GST control); in the assay with SPIB, 1.4 fold enrichment (6-mer frequency, TF over GST control); with ELK3 it was 1.41 fold enrichment (6-mer frequency, TF over GST control); with FEV, 1.37 fold enrichment (6-mer frequency, TF over GST control); with ETV5, 1.35 fold enrichment (6-mer frequency, TF over GST control); in the assay with HSF1 it was 1.41 fold enrichment (6-mer frequency, TF over GST control). Moreover, the binding signal with SPIC is 1.29 fold enrichment (6-mer frequency, TF over GST control); in the assay with ELF4 it was 1.37 fold enrichment (6-mer frequency, TF over GST control); with ELK4, 1.23 fold enrichment (6-mer frequency, TF over GST control); with ETV2 it was 1.35 fold enrichment (6-mer frequency, TF over GST control); with ELF3 it was 1.26 fold enrichment (6-mer frequency, TF over GST control); in the assay with CRX it was 1.22 fold enrichment (6-mer frequency, TF over GST control). In addition, the binding signal with ETV1 was 1.27 fold enrichment (6-mer frequency, TF over GST control).
